Reference: PubChem BioAssay (NCI)
This is part of a sample that, as a whole, favours compounds with a hit. Of some 79,000 tested, about 15% had one in any assay. The source made the active and inactive calls. Cut-off read from the data, not from the text of the source: active = growth inhibition above about 70%; inactive = the rest.

Assays:
[1] = NCI Yeast Anticancer Drug Screen. Data for the rad52 strain (AID 147);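 note: 0% = growth of vehicle-treated control cultures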; details: S. cerevisiae rad52 mutant growth inhibition, active compounds read high
Procedure, shortened: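 The repair-mutant yeast strain was incubated with compounds, then growth was read and inhibition derived relative to vehicle.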

[2] = NCI Yeast Anticancer Drug Screen. Data for the wt1 strain (AID 149);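 note: 0% = growth of vehicle-treated wt1 cultures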; details: S. cerevisiae wt1 strain (SPY 50644) growth inhibition, active compounds read high
Procedure, shortened: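 wt1 yeast, compound-treated; % growth inhibition vs vehicle control.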

[3] = NCI Yeast Anticancer Drug Screen. Data for the rad50EPP+ strain (AID 151);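 note: 0% = growth of vehicle-treated control cultures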; details: S. cerevisiae rad50 mutant strain, active compounds read high
Procedure, shortened: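 Vehicle-normalised growth inhibition; rad50EPP+ yeast strain, altered in DNA damage repair, compound-treated.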

[4] = NCI Yeast Anticancer Drug Screen. Data for the rad50 strain (AID 155);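 note: 0% = growth of vehicle-only cultures of the same strain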; details: S. cerevisiae rad50 strain growth inhibition, active compounds read high
Procedure, shortened: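 Genetically altered yeast (DNA repair pathway); compound treatment; growth inhibition vs vehicle ctrl.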

[5] = NCI Yeast Anticancer Drug Screen. Data for the mec2-1 strain (AID 157); details: S. cerevisiae mec2-1 strain, active compounds read high
Procedure, shortened: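 Mutant yeast (mec2-1) grown with compound; growth inhibition relative to vehicle control reported.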

[6] = NCI Yeast Anticancer Drug Screen. Data for the rad14 strain (AID 159);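 note: 0% = growth of vehicle-treated control cultures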; details: S. cerevisiae rad14 strain growth inhibition, active compounds read high
Procedure, shortened: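 Test compounds were applied to a repair-deficient yeast strain. Its growth was then compared with that of cultures given vehicle alone, and inhibition was expressed relative to those controls.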

[7] = NCI Yeast Anticancer Drug Screen. Data for the sgs1 mgt1 strain (AID 161);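 note: 0% = growth of cultures given vehicle only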; details: S. cerevisiae sgs1 mgt1 strain, active compounds read high
Procedure, shortened: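 Growth of a repair-deficient yeast mutant was monitored after compound treatment and expressed as inhibition relative to vehicle-treated cultures.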

[8] = NCI Yeast Anticancer Drug Screen. Data for the CLN2oe strain (AID 163);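 note: 0% = growth of vehicle-only control cultures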; details: S. cerevisiae CLN2oe strain, active compounds read high
Procedure, shortened: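 Compounds are applied to yeast harbouring a defined cell-cycle control change; reduced growth compared with vehicle-treated controls gives the value.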

[9] = NCI Yeast Anticancer Drug Screen. Data for the cln2 rad14 strain (AID 165);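 note: 0% = growth equal to vehicle treated cultures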; details: S. cerevisiae cln2 rad14 strain, active compounds read high
Procedure, shortened: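 Readout is yeast growth inhibition versus vehicle-treated controls, using a strain with cln2 and rad14 alterations exposed to compound.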

[10] = NCI Yeast Anticancer Drug Screen. Data for the bub3 strain (AID 167); details: S. cerevisiae bub3 mutant strain, active compounds read high
Procedure, shortened: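 Yeast carrying a defined mutation is treated with each compound, and growth is compared with that of vehicle-exposed cells to give inhibition.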

[11] = NCI Yeast Anticancer Drug Screen. Data for the wt2 strain (AID 169);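 note: 0% = growth of vehicle-treated yeast cultures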; details: S. cerevisiae wt2 strain growth inhibition, active compounds read high
Procedure, shortened: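 Against vehicle-treated controls, the growth of yeast exposed to each compound was compared, and the inhibition was recorded.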

[12] = NCI Yeast Anticancer Drug Screen. Data for the mlh1 strain (AID 171);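 note: 0% = growth of vehicle-treated control cultures of the same strain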; details: S. cerevisiae mlh1 strain growth inhibition, active compounds read high
Procedure, shortened: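 Measured: yeast growth. Reference: vehicle-treated controls. Organism: strain with a defined alteration affecting DNA damage repair or cell cycle control, treated with compound.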

[13] = NCI Yeast Anticancer Drug Screen. Data for the sgs1 strain (AID 173);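 note: 0% = growth of vehicle-only control cultures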; details: S. cerevisiae sgs1 mutant, active compounds read high
Procedure, shortened: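 Each compound was added to cultures of the altered yeast strain. Growth was recorded, and inhibition was derived by comparison with vehicle controls.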

[14] = NCI Yeast Anticancer Drug Screen. Data for the mlh1 rad18 strain (AID 175); details: S. cerevisiae mlh1 rad18 strain growth inhibition, active compounds read high
Procedure, shortened: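 Genetically defined yeast (DNA repair-deficient) exposed to compounds; growth inhibition determined relative to vehicle.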

[15] = NCI Yeast Anticancer Drug Screen. Data for the rad18 strain (AID 177); details: S. cerevisiae rad18 mutant growth inhibition, active compounds read high
Procedure, shortened: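 Vehicle-treated cultures served as the baseline for scoring compound-induced growth inhibition in DNA-repair-mutant yeast.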

[16] = at 5.0 µM (retest, dose inferred, filed as 0.5)
[17] = at 50.0 µM (retest, dose inferred, filed as 5.0)

Measured: growth inhibition

CC(C)c1[nH]nc(C(N)=O)c1N=NN(C)C
inactive: [1]; at 1.2 µM 3% | [1]; at 3.7 µM 4% | [1]; at 11.0 µM 40% | [2]; at 1.2 µM -5% | [2]; at 3.7 µM -4% | [2]; at 11.0 µM -8% | [2]; at 33.0 µM -7% | [2]; at 100.0 µM -1% | [3]; at 1.2 µM -1% | [3]; at 3.7 µM 15% | [3]; at 11.0 µM 37% | [4]; at 1.2 µM -5% | [4]; at 3.7 µM 3% | [4]; [16] -90% | [4]; at 11.0 µM 33% | [5]; at 1.2 µM 1% | [5]; at 3.7 µM -1% | [5]; [16] -46% | [5]; at 11.0 µM -10% | [5]; at 33.0 µM 4% | [5]; [17] -16% | [5]; at 50.0 µM 24.4% | [5]; at 100.0 µM 61% | [6]; at 1.2 µM -1% | [6]; at 3.7 µM 1% | [6]; at 11.0 µM 6% | [6]; at 33.0 µM 12% | [6]; at 100.0 µM 29% | [7]; [16] -47% | [7]; [17] 24% | [7]; at 50.0 µM 28.9% | [8]; at 1.2 µM -3% | [8]; at 3.7 µM -5% | [8]; at 11.0 µM -2% | [8]; at 33.0 µM -5% | [8]; at 100.0 µM 6% | [9]; [16] -55% | [9]; [17] -43% | [9]; at 50.0 µM 5.65% | [10]; at 1.2 µM -17% | [10]; at 3.7 µM -5% | [10]; [16] -63% | [10]; at 11.0 µM -5% | [10]; at 33.0 µM -14% | [10]; [17] -87% | [10]; at 50.0 µM -4% | [10]; at 100.0 µM -2% | [11]; at 1.2 µM -2% | [11]; at 3.7 µM -1% | [11]; at 11.0 µM -2% | [11]; at 33.0 µM -8% | [11]; at 100.0 µM 4% | [12]; at 1.2 µM 4% | [12]; at 3.7 µM -8% | [12]; at 11.0 µM -2% | [12]; at 33.0 µM -3% | [12]; at 100.0 µM 4% | [13]; at 1.2 µM -2% | [13]; at 3.7 µM -6% | [13]; at 11.0 µM 12% | [13]; at 33.0 µM 51% | [14]; [16] -101% | [14]; [17] 24% | [14]; at 50.0 µM 58.1% | [15]; at 1.2 µM 3% | [15]; at 3.7 µM 12% | [15]; at 11.0 µM 39%
active: [1]; at 33.0 µM 87% | [1]; at 100.0 µM 95% | [3]; at 33.0 µM 73% | [3]; at 100.0 µM 91% | [4]; at 33.0 µM 81% | [4]; [17] 83% | [4]; at 50.0 µM 91.5% | [4]; at 100.0 µM 93% | [13]; at 100.0 µM 84% | [15]; at 33.0 µM 80% | [15]; at 100.0 µM 94%
